Screening data as filed in PubChem.
HP1b binding inh: blocks HP1-beta chromodomain binding to methylated histone tails; AlphaScreen HP1-beta / biotin-H3K9me3 peptide binding; hit rate 0.56% among 390,000; AID 540317; P83916; Potency, µM (highest dose often 114 µM), for the others: at the top dose activity change, negative = inhibition, usual class: inhibitors; further: nearly all actives have a fitted effect of over 70% in size
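AlphaScreen: HP1-beta (50 nM) preformed 30 min with biotin-H3(1-18)K9me3 peptide (50 nM) in PBS pH 7.4, 0.01% Tween-20. Compound added for 30 min at RT, then streptavidin donor/nickel chelate acceptor beads (10 ug/mL) for 30 min.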
JMJD2A Tudor: JMJD2A Tudor domain (human) inhibition | O75164 | AlphaScreen JMJD2A-Tudor / H3K4me3 peptide binding | Potency, µM (titrated, usually from 114 µM), for inactives: at the highest dose activity change, negative = inhibition, actives largely listed as inhibitors | hit rate 4.4% among 390,000; further: on the % scale 0 is the no-effect control and ±100 the full control effect; nearly all actives have a fitted effect of over 50% in size
G9a inh: inhibitors of human histone lysine methyltransferase G9a | hit rate 8.8% among 350,000 | Potency, µM (titrated, usually from 102 µM), for the others: at the top dose activity, negative = inhibition, actives largely listed as inhibitors | AID 504332 | G9a H3K9 monomethylation, AlphaScreen, 2 h | Q96KQ7; further: on the % scale 0 is the no-effect control and ±100 the full control effect; nearly all actives have a fitted effect of over 75% in size
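G9a (20 nM) preincubated 15 min RT with compounds, then 500 nM biotinylated H3K9 peptide and 20 uM SAM added; 2 h RT reaction. Monomethyl-H3K9 product detected by AlphaScreen with anti-H3K9me1 antibody, streptavidin donor and anti-rabbit IgG acceptor beads.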
BAZ2B inh: BAZ2B (human) inhibition; hit rate 4.4% among 360,000; Q9UIF8; AID 504333; Potency, µM (doses to about 114 µM), for the others: top-dose activity change, negative = inhibition, hits mostly inhibitors; AlphaScreen BAZ2B-H3K14Ac peptide displacement; further: on the % scale 0 is the no-effect control and ±100 the full control effect; nearly all actives have a fitted effect of over 60% in size
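BAZ2B 50 nM plus b-H3(5-23)K14Ac 50 nM, PBS pH 7.4/0.01% Tween-20, 30 min RT; compound added (max 110 uM), 30 min RT; streptavidin donor/Ni-chelate acceptor beads 10 ug/mL final, 20 min dark; AlphaScreen read.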
GLS inhibitor: blocks human kidney-isoform glutaminase activity; O94925; GLS enzymatic activity, qHTS titration; Potency, µM (highest dose often 45.5 µM), for inactives: at the highest dose activity change, negative = inhibition, hits mostly inhibitors; hit rate 0.21% among 410,000; AID 624170; further: on the % scale 0 is the no-effect control and ±100 the full control effect
Target sequence (O94925 whole entry, looked up, canonical isoform): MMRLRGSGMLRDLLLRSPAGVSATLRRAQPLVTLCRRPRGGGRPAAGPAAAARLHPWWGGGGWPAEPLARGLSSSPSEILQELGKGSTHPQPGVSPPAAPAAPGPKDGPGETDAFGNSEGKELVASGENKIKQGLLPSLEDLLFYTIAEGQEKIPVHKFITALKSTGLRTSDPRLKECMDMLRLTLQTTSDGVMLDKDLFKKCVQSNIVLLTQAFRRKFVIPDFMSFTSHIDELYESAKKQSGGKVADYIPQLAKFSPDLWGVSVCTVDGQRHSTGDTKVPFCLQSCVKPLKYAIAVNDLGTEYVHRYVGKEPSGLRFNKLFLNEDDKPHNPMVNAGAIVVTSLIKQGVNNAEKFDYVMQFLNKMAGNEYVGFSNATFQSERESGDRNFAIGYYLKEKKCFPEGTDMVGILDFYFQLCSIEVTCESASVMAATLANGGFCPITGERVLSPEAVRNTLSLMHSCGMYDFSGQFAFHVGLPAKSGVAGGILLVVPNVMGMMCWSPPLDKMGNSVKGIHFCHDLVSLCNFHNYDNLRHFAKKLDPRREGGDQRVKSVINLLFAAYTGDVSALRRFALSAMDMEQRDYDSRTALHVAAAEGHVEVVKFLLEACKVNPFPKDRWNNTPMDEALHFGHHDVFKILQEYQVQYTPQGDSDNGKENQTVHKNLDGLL
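Human kidney-isoform GLS in 45 mM KH2PO4 pH 8.2, 0.02% Tween-20, with compound, started with 1mM L-Glutamine (added stock). Glutamate oxidase/HRP/Amplex red coupled fluorescence read at start and after 30 min at RT.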
* hit, by the source's call; u = inconclusive; x = no result shown; [ ] = dose if it differs, or a comment. In the library only some 10% were active in any assay of this set; here they are far more common. The call rests on the fitted dose curve; in most records, active means well fitted curve in the direction sought with a large enough effect; inconclusive means small, poorly fitted or top-dose-only effect, or another doubt; inactive means no such curve, though single readings can be large; an effect the other way counts as inactive or inconclusive. Potency means the concentration at half of the fitted maximal effect.

SMILES	HP1b binding inh	JMJD2A Tudor	G9a inh	BAZ2B inh	GLS inhibitor
O=C(NC(NNc1ccc([N+](=O)[O-])cc1)(C(F)(F)F)C(F)(F)F)c1ccc(F)cc1	u	u	13µM*	u	-3%
Cn1nnnc1Sc1c(Cl)cccc1[N+](=O)[O-]	32%	6%	0%	-2%	-2%
NC(=O)CSc1ncc(-c2ccc([N+](=O)[O-])cc2)[nH]1	24%	-13%	u	-3%	0%
CCOC(=O)CC1(C)OCC(C[N+]2(C)CCCCC2)O1 (stereo unspecified)	16%	-4%	u	-7%	-2%
O=S(=O)(c1ccc(NC(=S)Nc2ccccc2)cc1)N1CCOCC1	16%	-32%	79µM*	-18%	1%
COc1ccc(Cl)cc1NC(=O)CN(C)C(=O)CCC(=O)c1cc(C)sc1C	28%	-12%	-17%	19%	-9%
CCOC(=O)CC1Sc2ccccc2NC1=S (stereo unspecified)	15%	-8%	45µM*	-33%	18%
COc1cccc(N/C=C/C(=O)c2ccc(C)cc2)c1	71%	34%	70%	36%	12%
CCCCN(C)C1=Nc2cccc3cccc1c23	24%	u	10µM*	-1%	0%
O=C(NCCO)c1cc2cc(Cl)cc(Cl)c2oc1=O	u	-24%	3.2µM*	-25%	u
N#C/C(=C\c1ccc(-c2ccc(C(=O)O)cc2)o1)c1nc2ccccc2[nH]1	u	89µM*	-37%[59 µM]	-1%	-12%
Cc1occc1-c1n[nH]c(=S)n1-c1ccccc1	25%	7.1µM*	5µM*	-7%	-4%
Cc1ccc(C(=O)NCC(=O)N2CCCCCCC2)cc1C	14%	-1%	0%[12.7 µM]	10%	-3%
O=C(Nc1cccc(S(=O)(=O)N2CCCC2)c1)c1ccncc1	6%	-6%	-5%	-19%	-9%
COc1ccc(NC(=O)CSc2nc(-c3ccco3)nc3cc(=O)[nH]n23)cc1	22%	-10%	2%[59 µM]	79µM*	-27%
COc1ccc(NS(=O)(=O)c2ccc3[nH]c(=O)[nH]c3c2)cc1	35%	-11%	u	u	6%
CN(C)[C@@H]1C(=O)C(C(N)=O)=C(O)[C@]2(O)C(=O)C3=C(O)c4c(O)ccc(Cl)c4[C@H](O)[C@H]3C[C@@H]12	x	x	u	x	-9%
CCOc1ccccc1N(CC(=O)N1CCCCCC1)S(C)(=O)=O	42%	-19%	-2%[12.7 µM]	0%	-10%
